Screening data: PubChem, several laboratories
Shn3 3UTR inh: reduces Shn3 3'UTR luciferase signal in osteoblasts | 360,000 compounds, 0.52% hits | Clone20 osteoblast Shn3 3'UTR firefly luciferase, 24 h | inhibition, % at 12.5 µM;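 active means mean inhibition of at least 75% with every replicate also reaching 75%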
CF NFkB block: inhibitors of cystic fibrosis induced NF-kB; KKLEB NF-kB-GFP reporter, PAF-induced, GFP fluorescence overnight; inhibition, % at 5 µM; 360,000 compounds, 0.86% hits;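 active means at least 50% inhibition at 5 µM, scaled per plate between neutral and stimulator controls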;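 further: PAF is a Pseudomonas aeruginosa culture filtrate used as stimulus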
HIF-2a block: blocks HIF-2a reporter activity; 786-0 RCC cells HIF-2a reporter, luciferase luminescence, overnight; inhibition, % at 18.8 µM; 360,000 compounds, 0.72% hits;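 active means inhibition of the luminescence signal of 40% or more relative to plate controls, in a single-dose primary screen at 18.75 µM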
Peg3 prom inh: reduces Peg3 promoter-driven luciferase expression in HeLa; HeLa PEG-Prom luciferase reporter, luminescence, overnight; inhibition, % at 20 µM; 360,000 compounds, 1.7% hits;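 active means inhibition of at least 50% at 20 µM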
KKLEB cytotox: counter-screen for CF NF-kB inhibitors: cytotoxicity; KKLEB CF airway cells viability, ATPlite luminescence, overnight; active compounds read low; cells stimulated with P. aeruginosa culture filtrate; activity change (cytotoxicity), % at 5 µM; 360,000 compounds, 0.36% hits;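 active means corrected activity change at or below -50% at 5 µM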
CF NFkB inh conf: confirmation of cystic fibrosis induced NF-kB inhibitors. shares compounds with CF NFkB block. KKLEB CF airway cells, PAF-induced NF-kB-GFP fluorescence, overnight. inhibition, % at 5 µM. 1,300 compounds, 64% hits. AID 602472; in the data active means inhibition above about 40%;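 further: stimulus PAF is a Pseudomonas aeruginosa filtrate and not platelet activating factor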
Numbers stand for hits; . = inactive; / = no result shown. A selection: hits, their analogues and other compounds. The true share with any hit is near 2.6%.

SMILES | Shn3 3UTR inh | CF NFkB block | HIF-2a block | Peg3 prom inh | KKLEB cytotox | CF NFkB inh conf
ON=C1c2ccccc2-c2cc(Br)ccc21 | . | 77.8 | . | . | . | 73.0
CCn1c(=O)c2c(cnn2C)c2ccccc21 | . | 72 | . | . | . | 78
O=C(Nc1nc2c(F)cc(F)cc2s1)c1ccc([N+](=O)[O-])o1 | . | 85.6 | . | . | . | .
Nc1ncnc(Nc2ccc(F)cc2)n1 | . | . | . | . | . | /
O=C1CN(C(=O)COc2ccc(Cl)c(Cl)c2)c2ccccc2N1 | . | . | . | . | . | /
O=C(Nc1cccc(S(=O)(=O)N2CCCCC2)c1)Nc1ccc(Cl)cc1Cl | . | 58 | . | 52 | . | 67
Cc1ccc2ccc(C(Nc3ccccc3)c3ccc(C(C)C)cc3)c(O)c2n1 (stereo unspecified) | / | / | . | / | / | /
COC(=O)c1cccc2c1-c1ccccc1/C2=N\NC(N)=O | . | . | . | . | . | /
O=C(COc1cccc2ccccc12)N/N=C/c1ccco1 | . | . | . | . | . | /
O=C(CCS(=O)(=O)c1ccccc1)N(CCCN1CCOCC1)c1nc2c(F)cccc2s1 | . | 94 | . | 104 | . | 71
O=C1OCCC1Sc1nnnn1-c1ccc(Cl)cc1 (stereo unspecified) | . | . | . | . | . | /
Cc1cc(N2CCOCC2)c2c(N)c(Br)cc(C)c2n1 | . | 66 | . | . | . | 97
Nc1c(C(=O)Nc2ccccc2)sc2nc3c(c(-c4ccco4)c12)CCCC3 | . | 51 | . | . | . | .
CC1(c2ccccc2)NC(=O)N(CC(=O)Nc2ccccc2C(=O)NC2CC2)C1=O (stereo unspecified) | . | . | . | . | . | /
CC1(C)O[C@@H]2C[C@H]3[C@@H]4C[C@H](F)C5=CC(=O)C=C[C@]5(C)[C@H]4[C@@H](O)C[C@]3(C)[C@]2(C(=O)CO)O1 | . | 67.9 | . | . | . | .
CCCNC(=O)c1ccc2snnc2c1 | . | . | . | . | . | /
Cc1ccc(C(=O)CSc2nnc(CNc3nc(-c4ccccc4)cs3)n2C)cc1 | . | . | . | . | . | /
CCOC(=O)C1CCCN(C(=O)c2ccccc2NC(=O)C2=C(C)OCCS2)C1 (stereo unspecified) | . | . | . | . | . | /
Cc1cc(C)c(S(=O)(=O)n2c([N+](=O)[O-])cnc2C)c(C)c1 | . | . | . | . | . | /
CCOc1ccccc1N1CCN(C(=S)Nc2ccc(S(=O)(=O)Nc3ncccn3)cc2)CC1 | . | . | . | . | . | /
COC(=O)C1=C(C)N(Cc2ccccc2)C(=NCc2cc(OC)c(OC)c(OC)c2)N[C@H]1c1ccccc1 | . | / | / | / | / | /
Cc1cccc(NC(=O)c2nc[nH]c2C(=O)NCCCNC(=O)c2[nH]cnc2C(=O)Nc2cccc(C)c2)c1 | . | 63.9 | . | 93.0 | . | 78.7
COc1ccc(CCNC(=O)c2cccc([N+](=O)[O-])c2)cc1OC | . | 62 | . | . | . | .
Cc1ccc(/C=C/C(=O)c2c(C)cc(C)[nH]c2=O)cc1 | . | . | . | . | . | /
Cc1ccnc(NC(c2ccccc2)c2ccc3cccnc3c2O)c1 (stereo unspecified) | . | . | . | . | . | /
SMILES | Shn3 3UTR inh | CF NFkB block | HIF-2a block | Peg3 prom inh | KKLEB cytotox | CF NFkB inh conf
Nc1nnnn1/N=C/C=C/c1ccccc1 | . | . | . | . | . | /
COC(=O)CN1CCN(C(=O)c2ccco2)CC1 | . | . | . | . | . | /
O=C(C[n+]1ccccc1)N/N=C/c1ccc(Cl)cc1 | . | . | . | . | . | /
CCS(=O)(=O)CCSc1nc2ccccc2o1 | . | . | . | . | . | /
CCOC(=O)c1c(C)[nH]c(C)c1C(=O)CSc1nc2ccccc2n1CC | . | . | . | . | . | /
C[C@@H]1C[C@H]2[C@@H]3CCC4=CC(=O)C=C[C@]4(C)[C@@]3(F)[C@@H](O)C[C@]2(C)[C@@]1(O)C(=O)CO | . | 71 | . | . | . | .
O=C(OC1CCOC1=O)c1ccccc1C(=O)c1ccc(Cl)c([N+](=O)[O-])c1 (stereo unspecified) | . | 71.9 | . | . | . | 51.5
CC(=O)N(CC(C)C(=O)O)c1c(I)cc(I)c(N)c1I (stereo unspecified) | . | 64 | . | . | . | .
CCCCCCSc1cc(-c2nc3ccc(C)cn3c2NCc2ccccc2)ccc1OC | . | 52.8 | . | . | . | .
NCC(O)COCCC12CC3CC(CC(C3)C1)C2 (stereo unspecified) | . | . | . | . | . | /
CC1(C)CC(=O)C2=C(C1)N(CCN1CCOCC1)C1=C(C(=O)CC(C)(C)C1)C2c1ccc(Cl)cc1 | . | 57 | . | . | . | .
CCOC(=O)/C=C/C(=O)Nc1cc(S(=O)(=O)Nc2ccc(OC)cc2)ccc1N1CCOCC1 | . | 63.3 | . | . | . | .
CCN(CC)S(=O)(=O)c1cccc(NC(=O)CC2CCCC2)c1 | . | . | . | . | . | /
O=C1/C(=C/c2cccnc2)CCc2c1[nH]c1ccccc21 | . | 70 | . | . | . | 84
O=[N+]([O-])c1ccc(-n2nnnc2-c2ccccc2)c([N+](=O)[O-])c1 | . | 68 | . | . | . | .
Cc1cc2c(c(=O)n1Cc1cccnc1)C(Cc1ccccc1)C(C#N)=C(N)O2 (stereo unspecified) | . | 58.0 | . | . | . | .
COc1ccc(NC(=O)Cn2nnc(C(=O)NCc3ccc(C)cc3)c2N)cc1Cl | . | 58 | . | . | . | .
O=C1/C(=C/c2cccnc2)SC(=S)N1Cc1ccco1 | . | . | . | . | . | /
COC(=O)[C@]12CCCCC=C1N(CCc1ccc(OC)c(OC)c1)C(=O)[C@H](CC(=O)N1CCN(C(=O)c3ccco3)CC1)C2 | / | / | . | / | / | /
O=C(Nc1cccc(Cl)c1N1CCCC1)c1ccc([N+](=O)[O-])o1 | . | . | . | . | . | /
COc1cc2c(c(OC)c1OC)-c1ccc(NCc3ccccc3)c(=O)cc1C(NC(C)=O)CC2 (stereo unspecified) | . | 64 | . | . | . | 87
Oc1ccccc1C1CC(c2cccs2)=NC(c2ccc(Cl)cc2)N1 (stereo unspecified) | . | 64.7 | . | . | . | .
N=C1N(c2ccccc2)C(=S)C(=Nc2ccccc2)N1c1ccccc1 | . | 67.2 | . | 74.3 | . | 81.2
